# Assay results as given in PubChem BioAssay.
# “And” between values parts separate entries of the source, which are not always exact repeats. Equal values may be shown once. The source made the active and inactive calls. Cut-off read from the data, not from the text of the source, unless noted: active = inhibition above about 80%; inactive = the rest.
# Key:
# [1] = viability loss with induced miR-34 in A549 – imaging, A549 dox-inducible miR-34, nuclei and caspase counts, primary screen (AID 1347080;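 active = compounds whose cell count with miR-34 switched on is under 0.7 times the count with it off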); conditions: A549 miR-34 inducible, Hoechst nuclei count, 48 h
# [2] = MELAS cybrid and Rieske KO viability enhancers – cell-based, MELAS cybrids, Rieske KO mouse fibroblasts, CellTiter-Glo, primary screen (AID 1508586;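 active = mean z-score across replicates of 1.96 or higher in either the MELAS or the Rieske mutant cell line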;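 note: z relative to plate mean and SD of compound and empty wells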); conditions: low glucose
# [3] = galactose survival enhancers in mitochondrial complex I cybrids – cell-based, galactose medium, ATP luminescence, primary screen (AID 1645843;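 active = z-score of at least 1.8 in each of two replicates, scored against plate mean and spread of sample wells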;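 note: positive z means more ATP and so rescue of galactose-driven cybrid death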); conditions: complex I mutant cybrid cells, 72 h, stronger effect = higher value
# [4] = growth inhibition, single agent or in combination, cell-based, chromothripsis tumors, cisplatin or BGB combos (AID 1671449); conditions: LFS_MB_P medulloblastoma cells;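 note: cells exposed for 96 hours; 0% = vehicle DMSO and 100% = killing by high DMSO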
# [5] = growth inhibition, single agent and combos, cell-based, chromothripsis tumors, cisplatin or BGB combos (AID 1671450); conditions: HDN33 neuroblastoma cells, stronger effect = higher value;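 note: cells exposed to compound for four days; 0% = vehicle DMSO and 100% = cell killing by high DMSO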
# [6] = growth inhibition, single agents and combos, ICB984, cell-based, cisplatin or BGB combos, synergistic combos for chromothripsis tumors (AID 1671451; call rule not given here;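 note: cells exposed for 96 hours before readout; 0% = vehicle DMSO and 100% = killing by high DMSO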); conditions: ICB984 medulloblastoma cells, drug combinations, stronger effect = higher value
# [7] = growth inhibition, single agents and combos, LFS_MB_1R, cell-based, cisplatin or BGB combos, synergistic combos for chromothripsis tumors (AID 1671452); conditions: LFS_MB_1R medulloblastoma cells, stronger effect = higher value;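 note: cells exposed for 96 hours before readout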
# [8] = growth inhibition, single agents and combos, HTB85, cell-based, BGB or cisplatin IC20 combos, synergistic combos for chromothripsis tumors (AID 1671453); conditions: HTB85 osteosarcoma cells, drug combinations, stronger effect = higher value;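 note: cells exposed for 96 hours before readout; 0% = vehicle DMSO and 100% = high DMSO killing control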
# [9] = growth inhibition, single agents and combos, CRL2098, cell-based, BGB or cisplatin IC20 combos, synergistic combos for chromothripsis tumors (AID 1671454); conditions: CRL2098 osteosarcoma cells, drug combinations, stronger effect = higher value;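 note: cells exposed for 96 h before readout; 0% = vehicle DMSO and 100% = killing by high DMSO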
# [10] = growth inhibition, single agents and combos, HD-MB03, cell-based, BGB or cisplatin IC20 combos, synergistic combos for chromothripsis tumors (AID 1671455; in the data active = inhibition above about 83%;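 note: 0% = vehicle DMSO and 100% = high DMSO as cytotoxic control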); conditions: HD-MB03 medulloblastoma cells, stronger effect = higher value
# [11] = growth inhibition, single agents and combos, UWB1.289, cell-based, BGB or cisplatin combos, synergistic combos for chromothripsis tumors (AID 1671456); conditions: UWB1.289 ovarian carcinoma cells, stronger effect = higher value;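 note: cells exposed to compound for four days; 0% = vehicle DMSO and 100% = killing by high DMSO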
# [12] = growth inhibition, single agents and combos, LFS_MB_2R, cell-based, cisplatin combos, synergistic combos for chromothripsis tumors (AID 1671457); conditions: LFS_MB_2R medulloblastoma cells, stronger effect = higher value;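 note: cells exposed to compound for four days before readout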
# [13] = growth inhibition, MDA-MB-436, cell-based, BGB or cisplatin combos, synergistic combos for chromothripsis tumors (AID 1671458; call rule not given here;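 note: cells exposed for 96 hours; 0% = vehicle DMSO and 100% = killing by high DMSO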); conditions: MDA-MB-436 breast carcinoma growth inhibition, drug combinations, stronger effect = higher value
# [14] = UWB1.289_BRCA1 ovarian cancer growth, cell-based, BGB or cisplatin combinations (AID 1671459); conditions: UWB1.289 BRCA1 ovarian carcinoma, drug combinations, stronger effect = higher value
# [15] = drug combination toxicity in non-malignant astrocytes – cell-based, BGB or cisplatin IC20 combos, cytotoxicity control for chromothriptic childhood tumor combination screen (AID 1671460); conditions: Human astrocytes, viability inhibition, drug combinations, at 0.5 µM, stronger effect = higher value;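 note: cells exposed to compounds for 96 hours before viability readout; 0% = vehicle and 100% = killing control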
# [16] = BT084 cell growth, single and combined drugs, ICGC_MB145, cisplatin and BGB IC40 combos (AID 1671461); conditions: BT084 medulloblastoma cells, drug combinations, stronger effect = higher value;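 note: cells exposed to drugs for 96 hours; 0% = vehicle DMSO and 100% = high DMSO full killing control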
# [17] = RCMB18 cell growth, single agent and combined, cisplatin and BGB IC40 combos (AID 1671462); conditions: RCMB18 medulloblastoma cells, stronger effect = higher value;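 note: cells exposed to compound for four days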
# [18] = CRL1545 cell growth, single agent and combined, cisplatin and BGB IC20 combos (AID 1671464); conditions: CRL1545 osteosarcoma cells, stronger effect = higher value;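 note: cells exposed to compound for 96 hours before readout; 0% = vehicle DMSO and 100% = high DMSO killing control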
# [19] = stronger effect = lower value, cell number ratio, induced over uninduced
# [20] = measured here: relative caspase fold change +Dox/-Dox
# [21] = measured here: total cells with miR-34 induction, stronger effect = lower value
# [22] = measured here: total cells without miR-34 induction
# [23] = MELAS cybrid survival, CellTiter-Glo 48 h, stronger effect = higher value
# [24] = Rieske KO mouse fibroblast survival, CellTiter-Glo 72 h
# [25] = measured here: combination with BGB IC40, at 0.05 µM
# [26] = measured here: with BGB IC20 combination, at 0.5 µM
# [27] = measured here: with cisplatin IC20 combination, at 0.5 µM
# [28] = measured here: combination with cisplatin, at 0.5 µM
# [29] = measured here: combination with cisplatin, at 5 µM
smiles,measurement,setting,value
Cc1c(Br)c(=O)oc2c(Br)c(O)ccc12,fold change,[1]; [19],0.86 (inactive)
same,fold change,[1]; [20],0.806
same,cell count,[1]; [21],8490
same,cell count,[1]; [22],9870
same,z-score,[2]; [23],0.723 (inactive)
same,z-score,[2]; [24],-0.168
same,z-score,[3],-0.145 (inactive)
Nc1ccn(C2CCC(CO)O2)c(=O)n1 (centres undefined),fold change,[1]; [19],0.958 (inactive) and 0.921 (inactive)
same,fold change,[1]; [20],1.84 and 0.793
same,cell count,[1]; [21],9800 and 8610
same,cell count,[1]; [22],10200 and 9350
same,z-score,[2]; [23],-0.101 (inactive)
same,z-score,[2]; [24],0.566
same,z-score,[3],0.445 (inactive)
same,inhibition,"[4]; at 0.5 µM, stronger effect = higher value",-21% (inactive)
same,inhibition,"[4]; measured here: combination with BGB IC20, at 0.005 µM",-12.9%
same,inhibition,"[4]; measured here: combination with BGB IC40, at 0.005 µM",8.5%
same,inhibition,[4]; [25],-10.6%
same,inhibition,"[4]; measured here: combination with cisplatin, at 0.5 µM, stronger effect = higher value",-35%
same,inhibition,"[4]; measured here: combination with cisplatin, at 5 µM, stronger effect = higher value",-13%
same,inhibition,"[5]; BGB combo, at 5 µM",-33.4%
same,inhibition,[5]; at 0.5 µM,-28.1% (inactive)
same,inhibition,"[5]; cisplatin combo, at 5 µM",-14%
same,inhibition,[5]; [26],-28.7%
same,inhibition,[5]; [27],-15.2%
same,inhibition,"[5]; single agent, at 5 µM",-52.9%
same,inhibition,"[6]; BGB IC20 combo, at 0.005 µM",-1.06%
same,inhibition,"[6]; BGB IC40 combo, at 0.005 µM",-15.6%
same,inhibition,"[6]; BGB IC40 combo, at 0.05 µM",-24.6%
same,inhibition,[6]; at 0.5 µM,-11.4% (inactive)
same,inhibition,"[6]; cisplatin combo, at 0.05 µM",-24.6%
same,inhibition,"[6]; cisplatin combo, at 0.5 µM",-24.3%
same,inhibition,"[6]; cisplatin combo, at 5 µM",15.2%
same,inhibition,"[6]; measured here: 5 uM single agent, at 5 µM",-2.52%
same,inhibition,[7]; at 0.5 µM,-18.2% (inactive)
same,inhibition,[7]; [25],-11.6%
same,inhibition,[7]; [28],-19.1%
same,inhibition,[7]; [29],-44%
same,inhibition,[8]; at 0.5 µM,-28.2% (inactive)
same,inhibition,"[8]; measured here: with BGB IC20, at 0.5 µM",-29.8%
same,inhibition,"[8]; measured here: with BGB IC20, at 5 µM",-10%
same,inhibition,"[8]; measured here: with cisplatin IC20, at 0.5 µM",-43.4%
same,inhibition,"[8]; measured here: with cisplatin IC20, at 5 µM",-30.1%
same,inhibition,"[8]; single agent, at 5 µM",-16.7%
same,inhibition,[9]; at 0.5 µM,-61.6% (inactive)
same,inhibition,"[9]; measured here: combination with BGB at IC20, at 0.5 µM",-74.6%
same,inhibition,"[9]; measured here: combination with cisplatin at IC20, at 0.5 µM",-68.6%
same,inhibition,[10]; at 0.5 µM,-9.09% (inactive)
same,inhibition,"[10]; measured here: combo with BGB at IC20, at 0.5 µM",-13.9%
same,inhibition,"[10]; measured here: combo with cisplatin at IC20, at 0.5 µM",-16.6%
same,inhibition,[11]; at 0.5 µM,7.61% (inactive)
same,inhibition,"[11]; measured here: inhibition with BGB combination, at 0.05 µM",-29.4%
same,inhibition,"[11]; measured here: inhibition with cisplatin combination, at 0.05 µM",-3.05%
same,inhibition,[12]; at 0.5 µM,-6.12% (inactive)
same,inhibition,[12]; [28],0.862%
same,inhibition,[12]; [29],2.6%
same,inhibition,[13]; at 0.5 µM,-21.2% (inactive)
same,inhibition,"[13]; measured here: BGB combination, at 0.5 µM",-29.5%
same,inhibition,"[13]; measured here: BGB combination, at 5 µM",-21.7%
same,inhibition,"[13]; measured here: cisplatin combination, at 0.5 µM",-25.6%
same,inhibition,"[13]; measured here: cisplatin combination, at 5 µM",-2.99%
same,inhibition,"[14]; BGB combination, concentration series, at 5 µM",-17.4%
same,inhibition,[14]; at 0.5 µM,-16.8% (inactive)
same,inhibition,"[14]; cisplatin combination, concentration series, at 5 µM",-7.33%
same,inhibition,[15],-3.66% (inactive)
same,inhibition,[15]; measured here: combo with BGB IC20,2.88%
same,inhibition,[15]; measured here: combo with cisplatin IC20,-17%
same,inhibition,[16]; at 0.5 µM,-0.679% (inactive)
same,inhibition,"[16]; cisplatin combination, at 0.5 µM",-0.865%
same,inhibition,"[16]; cisplatin combination, at 5 µM",-52%
same,inhibition,"[16]; measured here: BGB IC40 combination 0.05 uM, at 0.05 µM",24%
same,inhibition,"[16]; single agent, at 5 µM",-28.3%
same,inhibition,[17]; at 0.5 µM,-1.7% (inactive)
same,inhibition,"[17]; cisplatin combo, at 5 µM",11.7%
same,inhibition,"[17]; measured here: BGB IC40 combination, at 0.05 µM",-6.98%
same,inhibition,[17]; [28],-10.2%
same,inhibition,"[17]; single agent, at 5 µM",-30.2%
same,inhibition,[18]; at 0.5 µM,-50% (inactive)
same,inhibition,[18]; [26],-14.8%
same,inhibition,[18]; [27],-67.7%
same,inhibition,"[18]; single agent, at 0.05 µM",32.2%
same,inhibition,"[18]; single agent, at 5 µM",11.1%
CCOC(=O)c1c(C)nn(-c2ccc(OC)cc2)c1C,fold change,[1]; [19],0.895 (inactive)
same,fold change,[1]; [20],0.849
same,cell count,[1]; [21],7720
same,cell count,[1]; [22],8620
same,z-score,[2]; [23],0.662 (inactive)
same,z-score,[2]; [24],0.769
same,z-score,[3],0.595 (inactive)
Cc1nc2cc(C(=O)N(C)Cc3cc(-c4cccnc4)no3)ccc2s1,fold change,[1]; [19],0.86 (inactive)
same,fold change,[1]; [20],2.36
same,cell count,[1]; [21],6380
same,cell count,[1]; [22],7420
same,z-score,[2]; [23],-0.957 (inactive)
same,z-score,[2]; [24],-0.223
same,z-score,[3],-0.55 (inactive)
CC(=O)Nc1cccc(-c2nn(CC(=O)Nc3cnn(C)n3)c3ccccc23)c1,fold change,[1]; [19],0.885 (inactive)
same,fold change,[1]; [20],1.89
same,cell count,[1]; [21],8450
same,cell count,[1]; [22],9550
same,z-score,[2]; [23],-0.345 (inactive)
same,z-score,[2]; [24],0.241
same,z-score,[3],-0.43 (inactive)
Nc1nc(NCc2ccncc2)c2cn[nH]c2n1,fold change,[1]; [19],0.931 (inactive)
same,fold change,[1]; [20],0.844
same,cell count,[1]; [21],8290
same,cell count,[1]; [22],8900
same,z-score,[2]; [23],-0.45 (inactive)
same,z-score,[2]; [24],-0.366
same,z-score,[3],-0.535 (inactive)
CNCc1ccccc1-c1cccs1,fold change,[1]; [19],0.861 (inactive)
same,fold change,[1]; [20],0.648
same,cell count,[1]; [21],8130
same,cell count,[1]; [22],9440
same,z-score,[2]; [23],-0.43 (inactive)
same,z-score,[2]; [24],-0.443
same,z-score,[3],0.065 (inactive)
Cc1nonc1CN(C)c1ncnc2nc[nH]c12,fold change,[1]; [19],0.907 (inactive)
same,fold change,[1]; [20],0.714
same,cell count,[1]; [21],9230
same,cell count,[1]; [22],10200
same,z-score,[2]; [23],-0.379 (inactive)
same,z-score,[2]; [24],-0.0852
same,z-score,[3],-0.565 (inactive)
